# Reference: PubChem BioAssay (Tox21)
# Inconclusive results are not listed. Where a call stands in place of a potency, no number is given. Some structures have more than one record in an assay (separate samples or runs), and their calls can disagree. Active and inactive are the calls of the source. Calls come from the whole dose curve; as a rule, active = well fitted cell-killing curve with a large enough effect in the repeat runs; inconclusive = weak or mixed curves, or effect the other way; inactive = flat fitted curve, though single readings scatter.
# Experiment: Caspase-3/7 induction in HepG2 cells by small molecules, qHTS cell viability counter screen (AID 1346981); note: nearly all actives have a fitted effect of over 30% in size
# Settings: CellTiter-Fluor fluorescence, 17 h; series mostly up to 92.4 µM; activity change, negative = cytotoxicity: at the top concentration
# Excerpt: U.S. Tox21 Program National Center for Advancing Translational Sciences [NCATS] NIH Chemical Genomics Center [NCGC] U.S. Environmental Protection Agency [EPA] National Institutes of Environmental Health Sciences [NIEHS] National Toxicology Program [NTP] U.S. Food and Drug Administration [FDA] Tox21 Assay Overview: Apoptosis is a process of programmed cell death and plays a central role in the development of multicellular organisms. It is a highly regulated process and induces cell death by activating caspases, which are the members of cysteine aspartic acid-specific protease (caspase) family. Caspases involved in apoptosis are classified by their mechanism of action as initiator caspases (caspase-2, -8, -9 and -10) and executioner caspases (caspase-3, -6, and -7). Inhibition of apoptosis results in number of cancers, autoimmune diseases, inflammatory diseases and viral infection. To identify small molecule compounds that induce apoptosis, a homogeneous, luminescent Caspase-Glo 3/7 assay was used. Wild type HepG2 cells were used to screen Tox21 libraries for identifying caspase-3/7 activity inducers. Also cytotoxicity of the compounds was tested in parallel by measuring the cell viability using CellTiter-Fluor assay system in the same wells.
# Tox21 Assay Protocol Summary: HepG2 cells were dispensed at 2,000 per well in 5uL of culture medium into white solid bottom 1536-well plates (Corning Life Sciences, Corning, NY) using a Multidrop Combi (Thermo Scientific, Waltham, MA) dispenser. The assay plates were incubated at 37 C and 5% CO2 for 5hr, and then 23nL of compounds dissolved in DMSO and positive control were transferred using a Pintool station ([…], San Diego, CA). The assay plates were incubated at 37C and 5% CO2 for 17hr. For cytotoxicity read, after 16hr incubation at 37C, 1uL CellTiter-Fluor reagent (Promega Corporation, Madison, WI) was added to each well of the assay plates using Flying Reagent Dispenser (FRD, Aurora Discovery, San Diego, CA). After 1hr incubation at 37C and 5% CO2, the fluorescence signal was quantified using a ViewLux plate reader (PerkinElmer, Shelton, CT).
# Potency is the fitted concentration of half-maximal effect.
SMILES,Potency,"activity change, negative = cytotoxicity"
CCCCCCC(C)O (stereo not given),inactive,
OC[C@@H](O)[C@@H](O[C@@H]1O[C@H](CO)[C@H](O)[C@H](O)[C@H]1O)[C@H](O)[C@@H](O)CO,inactive,
CCOC(=O)C(C)Oc1ccc(Oc2cnc3cc(Cl)ccc3n2)cc1 (stereo not given),inactive,
C[N+](C)(C)CCO,inactive,
CCO[Si](CCCNC(N)=O)(OCC)OCC,inactive,
CCCCCC1C(=O)CCC1CC(=O)OC (stereo not given),,5.84% (inactive)
CCC/C=C/C=O,inactive,
CC(=O)[C@H]1CC[C@H]2[C@@H]3CC=C4C[C@@H](O)CC[C@]4(C)[C@H]3CC[C@]12C,inactive,
ClC/C=C/CCl,inactive,
Nc1cc([N+](=O)[O-])ccc1C(=O)O,,-4.19% (inactive)
CC/C(=C(/CC)c1ccc(O)cc1)c1ccc(O)cc1,,-8.28% [at 42.5 µM] (inactive)
CC(=O)Oc1c(C)c(C)c2c(c1C)CC[C@@](C)(CCC[C@H](C)CCC[C@H](C)CCCC(C)C)O2,inactive,
O=[Se](O)O,24.4 µM (active),2.81% [at 19 µM] (inactive)
Cc1ccc2c(c1)C(=O)OC2=O,inactive,
CC(C)=CCO,inactive,
Brc1nc2ccccc2s1,inactive,
FC(F)(F)C(Cl)Br (stereo not given),inactive,
Cc1ccc(S(=O)(=O)NCl)cc1,inactive,
O=C(O)CCCC(=O)O,inactive,
Cc1ccc([N+](=O)[O-])c(C)c1,,-0.323% (inactive)

SMILES,Potency,"activity change, negative = cytotoxicity"
Cc1ccc(N)c([N+](=O)[O-])c1,inactive,
C=CCOC(=O)C(=C)C,inactive,
NC[C@H](O)c1ccc(O)c(O)c1,inactive,
[O-]/[N+](=N\O)c1ccccc1,,1.71% (inactive)
Nc1cc(Cl)c(N)c(Cl)c1,inactive,
O=C(O)COCCN1CCN(C(c2ccccc2)c2ccc(Cl)cc2)CC1 (stereo not given),inactive,
C[C@]12CC[C@@H]3c4ccc(O)cc4CC[C@H]3[C@@H]1CC[C@H]2O,inactive,
O=C(CCCN1CCC(O)(c2ccc(Cl)cc2)CC1)c1ccc(F)cc1,48.6 µM (active) and inactive,
CCCN1C=CN(C)C1,inactive,
CC(=O)O[C@]1(C(C)=O)CC[C@H]2[C@@H]3C=C(Cl)C4=CC(=O)CC[C@]4(C)[C@H]3CC[C@@]21C,61 µM (active) and inactive,
c1ccc2cc3ccccc3cc2c1,inactive,
c1ccc2ncccc2c1,inactive,
COC(=O)CC(=O)OC,inactive,
C=C[Si](OCCOC)(OCCOC)OCCOC,inactive,
CNC[C@H](O)c1ccc(O)c(O)c1,,-0.0374% [at 19 µM] (inactive)
C=CC(C)(O)CCC=C(C)C (stereo not given),inactive,
NCCN,inactive,
C1COCCN1,inactive,
c1ccc2c(c1)ccc1cc3c(ccc4ccccc43)cc12,inactive,
